For some assays here: Results with a measured potency or affinity are listed apart.
Assays:
Parameters in all cases: scale not given: direction of the effect not stated beside the values
[1] = target: Protein translocase subunit SecA (Escherichia coli (strain K12)) (UniProt P10408); test: Assay to Identify E. coli SecA ATPase Inhibitors; assay type: functional; details: 30 µM
[2] = target: T1, Ubiquitin-activating enzyme e1, putative (Leishmania donovani (strain BPK282A1)) (UniProt E9BSI1); test: Leishmania donovani Ubiquitin Activating Enzyme (LdE1); assay type: functional; details: 30 µM
T1 sequence (whole entry): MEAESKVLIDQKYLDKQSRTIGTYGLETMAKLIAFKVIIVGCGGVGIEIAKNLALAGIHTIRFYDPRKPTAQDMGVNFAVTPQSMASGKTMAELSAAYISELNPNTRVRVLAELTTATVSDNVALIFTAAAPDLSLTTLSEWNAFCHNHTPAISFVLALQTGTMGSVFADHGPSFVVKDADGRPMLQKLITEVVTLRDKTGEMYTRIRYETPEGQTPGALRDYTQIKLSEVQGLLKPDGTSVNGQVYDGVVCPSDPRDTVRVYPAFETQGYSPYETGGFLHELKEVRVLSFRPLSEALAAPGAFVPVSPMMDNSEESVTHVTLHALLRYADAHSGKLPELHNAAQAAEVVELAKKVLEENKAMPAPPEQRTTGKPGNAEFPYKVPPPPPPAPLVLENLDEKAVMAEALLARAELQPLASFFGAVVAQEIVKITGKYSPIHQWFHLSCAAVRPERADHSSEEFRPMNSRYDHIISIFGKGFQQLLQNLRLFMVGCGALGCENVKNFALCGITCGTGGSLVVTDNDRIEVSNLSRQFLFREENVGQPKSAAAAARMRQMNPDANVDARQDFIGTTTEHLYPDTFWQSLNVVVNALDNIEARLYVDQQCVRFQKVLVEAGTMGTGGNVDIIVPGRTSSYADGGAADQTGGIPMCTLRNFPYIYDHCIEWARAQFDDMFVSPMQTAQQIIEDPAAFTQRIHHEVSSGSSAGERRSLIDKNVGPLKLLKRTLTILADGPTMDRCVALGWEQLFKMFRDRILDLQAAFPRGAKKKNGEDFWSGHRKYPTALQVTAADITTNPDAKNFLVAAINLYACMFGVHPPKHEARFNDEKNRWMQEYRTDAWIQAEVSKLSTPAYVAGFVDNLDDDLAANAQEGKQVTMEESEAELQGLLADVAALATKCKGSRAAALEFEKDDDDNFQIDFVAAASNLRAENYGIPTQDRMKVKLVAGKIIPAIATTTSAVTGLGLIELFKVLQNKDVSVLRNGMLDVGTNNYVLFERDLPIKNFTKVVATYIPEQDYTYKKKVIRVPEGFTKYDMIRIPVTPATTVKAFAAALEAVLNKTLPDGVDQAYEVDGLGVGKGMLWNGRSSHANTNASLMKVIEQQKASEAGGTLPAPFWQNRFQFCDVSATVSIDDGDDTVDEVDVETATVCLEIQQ

[3] = target: AMP-activated protein kinase, AMPK (Homo sapiens) (UniProt P54646+O43741+P54619+Q9UGJ0+Q9Y478+Q13131+Q9UGI9); test: AMP-dependent Kinase enzyme assay. An in vitro enzyme assay that detects ADP turnover that is directly proportional to AMPK activity. This uses naive AMPK that is activated during the assay with MK-8722; assay type: functional; details: 30 µM
[4] = target: Sialic acid-binding Ig-like lectin 9 (Homo sapiens) (UniProt Q9Y336); test: Hs-Siglec9 ALPHAscreen SOP 20170721; details: 10 µM
Sequence of Sialic acid-binding Ig-like lectin 9 (Homo sapiens) (Q9Y336 whole entry): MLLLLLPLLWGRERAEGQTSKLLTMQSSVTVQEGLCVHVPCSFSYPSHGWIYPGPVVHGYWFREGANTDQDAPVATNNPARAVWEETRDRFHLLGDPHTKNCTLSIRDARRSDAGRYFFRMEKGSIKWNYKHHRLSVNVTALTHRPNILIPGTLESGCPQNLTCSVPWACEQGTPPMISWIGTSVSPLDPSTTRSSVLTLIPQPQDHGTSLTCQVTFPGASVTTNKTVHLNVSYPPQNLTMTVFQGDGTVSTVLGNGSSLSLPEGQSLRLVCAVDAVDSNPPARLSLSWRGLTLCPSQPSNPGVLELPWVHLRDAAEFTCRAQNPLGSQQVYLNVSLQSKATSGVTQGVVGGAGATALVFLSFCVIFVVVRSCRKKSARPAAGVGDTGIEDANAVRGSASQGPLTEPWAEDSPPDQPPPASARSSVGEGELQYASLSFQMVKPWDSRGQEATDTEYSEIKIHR

[5] = tested on: Trypanosoma cruzi; test: Trypanosoma cruzi phosphomannomutase and mannose-1-phosphate guanylyltransferase assay; assay type: functional; details: 10 µM
[6] = target: T2, Arginase-2, mitochondrial (Homo sapiens) (UniProt P78540); test: in vitro enzyme assay to detect the production of urea directly proportional to the activity of Arginase II; assay type: functional; details: 33.3 µM; further: in the data most compounds retested in dose-response had high values
T2 sequence (whole entry): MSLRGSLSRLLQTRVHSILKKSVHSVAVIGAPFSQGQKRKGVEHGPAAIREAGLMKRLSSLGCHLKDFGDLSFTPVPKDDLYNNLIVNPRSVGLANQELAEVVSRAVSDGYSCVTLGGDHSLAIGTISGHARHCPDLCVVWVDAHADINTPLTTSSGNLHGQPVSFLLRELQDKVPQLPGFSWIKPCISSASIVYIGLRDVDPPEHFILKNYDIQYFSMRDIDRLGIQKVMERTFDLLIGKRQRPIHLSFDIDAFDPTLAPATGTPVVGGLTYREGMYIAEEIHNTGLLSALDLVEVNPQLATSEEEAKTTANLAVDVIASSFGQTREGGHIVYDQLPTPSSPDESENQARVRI

[7] = target: T3, Proteasome subunit beta (Trypanosoma cruzi) (UniProt O96673); test: Trypanosoma cruzi proteasome chymotrypsin-like activity (TcProtChymo) assay.; further: in the data most compounds retested in dose-response had high values; assay type: functional; details: 9.37 µM
T3 sequence (whole entry): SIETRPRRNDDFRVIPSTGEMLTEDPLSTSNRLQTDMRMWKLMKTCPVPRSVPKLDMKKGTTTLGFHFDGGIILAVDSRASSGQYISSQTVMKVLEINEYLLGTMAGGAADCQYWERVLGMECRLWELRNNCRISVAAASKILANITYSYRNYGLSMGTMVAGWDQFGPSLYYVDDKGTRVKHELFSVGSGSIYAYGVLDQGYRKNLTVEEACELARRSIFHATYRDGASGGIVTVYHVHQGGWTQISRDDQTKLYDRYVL

[8] = organism: Homo sapiens; test: To identify inhibition of the IFN signalling (Jak-Stat) pathway via expression of an eGFP reporter gene under the control of an IFN-stimulated response element (ISRE) containing MxA promoter.; assay type: functional; details: 30 µM
[9] = target: T4, Tyrosyl-tRNA synthetase, putative (Trypanosoma cruzi (strain CL Brener)) (UniProt Q4DSP6); test: Trypanosoma cruzi tyrosyl tRNA synthetase (TcYRS) _High Tyrosine SOP; assay type: functional; details: 30 µM; further: in the data most compounds retested in dose-response had high values
T4 sequence (whole entry): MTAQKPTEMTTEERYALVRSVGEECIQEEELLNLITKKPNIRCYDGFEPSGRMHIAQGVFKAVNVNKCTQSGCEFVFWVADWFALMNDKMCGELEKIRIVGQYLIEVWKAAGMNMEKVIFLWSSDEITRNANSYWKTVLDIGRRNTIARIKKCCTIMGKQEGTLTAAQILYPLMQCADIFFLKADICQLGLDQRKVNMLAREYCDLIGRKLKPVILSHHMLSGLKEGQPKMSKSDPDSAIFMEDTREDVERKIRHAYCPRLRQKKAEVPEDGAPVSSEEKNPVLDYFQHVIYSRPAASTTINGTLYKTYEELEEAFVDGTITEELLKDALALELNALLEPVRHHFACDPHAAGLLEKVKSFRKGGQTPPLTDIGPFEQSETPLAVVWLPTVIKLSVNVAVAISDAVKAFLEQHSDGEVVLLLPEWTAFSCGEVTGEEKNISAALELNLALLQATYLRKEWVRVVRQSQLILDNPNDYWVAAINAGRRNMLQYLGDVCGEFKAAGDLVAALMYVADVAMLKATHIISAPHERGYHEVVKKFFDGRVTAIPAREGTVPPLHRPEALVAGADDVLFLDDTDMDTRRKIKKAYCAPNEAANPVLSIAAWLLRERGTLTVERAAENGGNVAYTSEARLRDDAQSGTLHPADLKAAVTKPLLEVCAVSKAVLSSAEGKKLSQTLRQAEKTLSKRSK

[10] = target: T4, Tyrosyl-tRNA synthetase, putative (Trypanosoma cruzi (strain CL Brener)); test: Trypanosoma cruzi tyrosyl tRNA synthetase (TcYRS) SOP; assay type: functional; details: 30 µM
[11] = target: Chromo domain-containing protein 1 (Saccharomyces cerevisiae (strain ATCC 204508 / S288c) (Baker's yeast)) (UniProt P32657); test: ScCHD-1 Enzyme Inhibition Assay; assay type: functional; details: 30 µM; further: in the data most compounds retested in dose-response had high values
Sequence of Chromo domain-containing protein 1 (Saccharomyces cerevisiae (strain ATCC 204508 / S288c) (Baker's yeast)) (P32657 whole entry, the tested form may be a part): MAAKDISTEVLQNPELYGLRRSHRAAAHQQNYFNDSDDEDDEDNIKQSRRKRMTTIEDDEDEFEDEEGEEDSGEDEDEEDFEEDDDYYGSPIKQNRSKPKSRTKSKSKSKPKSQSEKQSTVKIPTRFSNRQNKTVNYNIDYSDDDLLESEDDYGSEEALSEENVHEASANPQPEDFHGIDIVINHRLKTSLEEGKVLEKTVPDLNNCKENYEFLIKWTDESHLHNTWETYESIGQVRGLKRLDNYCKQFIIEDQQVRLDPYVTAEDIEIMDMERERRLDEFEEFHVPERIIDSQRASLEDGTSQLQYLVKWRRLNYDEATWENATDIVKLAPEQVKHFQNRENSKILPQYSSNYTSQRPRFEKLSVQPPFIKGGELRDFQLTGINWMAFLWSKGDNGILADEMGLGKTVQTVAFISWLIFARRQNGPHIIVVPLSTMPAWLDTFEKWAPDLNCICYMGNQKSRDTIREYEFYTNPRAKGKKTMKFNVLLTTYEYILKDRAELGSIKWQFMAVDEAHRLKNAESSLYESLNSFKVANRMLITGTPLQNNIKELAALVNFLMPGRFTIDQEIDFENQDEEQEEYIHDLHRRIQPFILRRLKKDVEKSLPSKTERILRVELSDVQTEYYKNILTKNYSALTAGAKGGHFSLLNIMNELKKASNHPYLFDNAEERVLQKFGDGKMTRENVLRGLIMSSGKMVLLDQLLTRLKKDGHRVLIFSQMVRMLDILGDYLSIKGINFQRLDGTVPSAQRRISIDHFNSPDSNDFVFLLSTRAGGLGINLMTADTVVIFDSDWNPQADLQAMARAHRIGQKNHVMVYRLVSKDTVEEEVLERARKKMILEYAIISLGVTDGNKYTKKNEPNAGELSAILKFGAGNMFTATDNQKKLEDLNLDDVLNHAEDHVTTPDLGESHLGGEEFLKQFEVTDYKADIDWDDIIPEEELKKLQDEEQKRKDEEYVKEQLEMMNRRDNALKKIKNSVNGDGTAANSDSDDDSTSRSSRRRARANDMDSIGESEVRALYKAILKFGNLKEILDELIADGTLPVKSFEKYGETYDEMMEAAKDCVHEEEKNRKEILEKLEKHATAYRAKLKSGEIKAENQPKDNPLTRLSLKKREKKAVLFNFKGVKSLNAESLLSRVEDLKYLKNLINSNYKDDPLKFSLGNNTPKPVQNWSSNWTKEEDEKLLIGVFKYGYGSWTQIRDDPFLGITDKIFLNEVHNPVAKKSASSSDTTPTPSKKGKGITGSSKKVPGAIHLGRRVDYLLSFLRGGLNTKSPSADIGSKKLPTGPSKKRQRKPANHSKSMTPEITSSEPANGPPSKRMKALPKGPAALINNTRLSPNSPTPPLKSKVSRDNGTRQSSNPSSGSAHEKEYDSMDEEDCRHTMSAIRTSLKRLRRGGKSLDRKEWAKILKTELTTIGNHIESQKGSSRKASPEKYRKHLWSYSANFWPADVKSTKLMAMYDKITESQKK

Sequence of Protein translocase subunit SecA (Escherichia coli (strain K12)) (P10408 whole entry): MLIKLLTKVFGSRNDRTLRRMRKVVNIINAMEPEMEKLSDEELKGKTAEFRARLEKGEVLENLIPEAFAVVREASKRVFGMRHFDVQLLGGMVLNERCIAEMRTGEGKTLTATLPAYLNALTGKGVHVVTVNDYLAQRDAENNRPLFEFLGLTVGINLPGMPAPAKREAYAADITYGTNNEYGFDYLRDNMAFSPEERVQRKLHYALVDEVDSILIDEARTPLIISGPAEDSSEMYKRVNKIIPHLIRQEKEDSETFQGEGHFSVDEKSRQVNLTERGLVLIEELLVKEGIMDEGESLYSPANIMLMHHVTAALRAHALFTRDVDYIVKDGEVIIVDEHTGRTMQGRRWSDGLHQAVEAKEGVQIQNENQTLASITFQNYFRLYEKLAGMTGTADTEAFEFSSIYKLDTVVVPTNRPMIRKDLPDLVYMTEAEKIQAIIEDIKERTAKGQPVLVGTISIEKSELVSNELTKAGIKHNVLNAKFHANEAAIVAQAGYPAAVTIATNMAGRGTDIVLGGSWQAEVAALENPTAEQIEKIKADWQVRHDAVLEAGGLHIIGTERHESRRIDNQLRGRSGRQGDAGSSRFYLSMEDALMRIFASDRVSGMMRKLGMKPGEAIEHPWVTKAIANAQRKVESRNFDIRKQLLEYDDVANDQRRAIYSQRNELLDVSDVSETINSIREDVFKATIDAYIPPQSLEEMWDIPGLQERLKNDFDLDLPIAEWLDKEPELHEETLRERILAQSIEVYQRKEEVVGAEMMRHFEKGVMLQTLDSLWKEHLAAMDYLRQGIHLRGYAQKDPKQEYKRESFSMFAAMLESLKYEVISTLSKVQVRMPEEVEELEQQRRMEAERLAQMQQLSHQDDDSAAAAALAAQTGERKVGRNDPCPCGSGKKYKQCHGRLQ

| SMILES | Percent Effect [1] | Percent Effect [2] | Percent Effect [3] | Percent Effect [4] | Percent Effect [5] | Percent Effect [6] | Percent Effect [7] | Percent Effect [8] | Percent Effect [9] | Percent Effect [10] | Percent Effect [11] |
| --- | --- | --- | --- | --- | --- | --- | --- | --- | --- | --- | --- |
| COc1ccc(-c2noc(CNC(C)Cn3cccn3)n2)c(OC)c1 (stereo not given) | -5.86% | 31.6% | -3.12% | -7.44% | 2.15% | -2.52% | 9.9% | 17.3% | 5.42% | 25.9% | -11.8% |
| Nc1nccc(NCc2cc3n(n2)CCCN(C(=O)C2CCC2)C3)n1 | -4.85% | 8.22% | 2.89% | 2.05% | -0.794% | -3.59% | 14.5% | 9.88% | 4.17% | 11.1% | -0.468% |
| CC(=O)N1CCN(C(=O)c2cc(-n3cnnn3)ccc2Cl)CC1 | -7.31% | 2.63% | -6.84% | 0.287% | -2.63% | -4.73% | 6.04% | 9.34% | -2.13% | -2.6% | 0.334% |
| CCOc1ccc(C(C)NC(=O)N2CCC(C(N)=O)CC2)cc1OC (stereo not given) | -4.66% | 10.8% | 4.64% | 6.99% | 6.76% | 1.43% | 14.7% | 4.99% | 5.82% | 12.2% | -0.606% |
| Cc1ccc(C2(CN3CCCC3)CCNCC2)nc1 | -3.03% | 8.11% | -4.02% | 3.83% | 2.32% | -2.86% | 11.6% | -11.7% | 10.1% | 9.76% | -0.82% |
| CCCc1n[nH]c(C2CN(C(=O)CCCn3cccn3)CCO2)n1 (stereo not given) | -4.8% | -4.17% | -0.0148% | -2.33% | -2.82% | -0.883% | 7.89% | -2.8% | -1.05% | -2.56% | 5.04% |
| O=S(=O)(NC1=NCN(CCc2cccs2)CN1)c1ccccc1 | -3.47% | 9.33% | 1.7% | 2.24% | 6.29% | -11.1% | 18.3% | 19.6% | 5.29% | 12.8% | -7.27% |
| CO[C@@H]1CC[C@H]2[C@H]1OCCN2C(=O)COc1ccc(F)cc1 | 0.9% | -2.7% | 12.4% | 0.225% | -4.01% | 3.5% | 15.3% | 3.76% | 4.32% | -2.56% | 0.177% |
| CCOc1cc(/C=C/c2ncc(C(=O)O)s2)cc(Cl)c1OC | -1.71% | 8.86% | 6.6% | 1.04% | -7.28% | -4.52% | 12.3% | 10.1% | 0% | 7.59% | -21.1% |
| Cc1sc(NC(=O)CN(C)S(C)(=O)=O)c(C#N)c1C | -2.06% | 7.79% | 7.85% | -2.17% | -6.8% | -29% | 13.4% | 2.12% | 5.29% | 8.97% | -6.9% |

— ChEMBL document CHEMBL3988442, “University of Dundee, Small-Polar-MMV Screening Library” (2021)
